Data: PubChem BioAssay AID463173 (ICCB-Longwood Screening Facility, Harvard Medical School, 2010)
The campaign covered roughly 52,000 compounds. About 1,700 (3.3%) were called active. What follows is part of a selection rich in actives, with near analogues and random picks from the rest. A number with no mark means an inactive call. No stated cut-off is given here; in the data, active means survival mostly below about 52% (no sharp cut-off); inactive means mostly above about 56%.

System: Wild type
Assay: growth inhibition of S. aureus wild type versus tarO mutant, primary screen, teichoic acid synthesis inhibitors, RN4220, OD600 (AID 463173)
Conditions: S. aureus RN4220 wild type/DeltatarO growth, OD600, 18 h, active compounds read low, screened at 18.75 µg/mL (by protocol)

Row | Structure (SMILES) | survival
1 | COc1ccc(S(=O)(=O)NCC(c2ccc(N(C)C)cc2)N2CCc3ccccc32)cc1 (stereo not given) | 73%
2 | COc1ccc(OCc2nc3ccccc3n2Cc2ccccc2Cl)cc1 | 72%
3 | CCOc1cc(C(=O)OCc2cc(=O)n3c(C)csc3n2)cc(OCC)c1OCC | -3% (active)
4 | O=C(c1ccccc1)n1nc(-c2ccc(Cl)cc2)nc1NCc1ccco1 | 25% (active)
5 | CCCN(C(=O)CCn1cnc2onc(-c3ccc(F)cc3)c2c1=O)c1ccccc1C | 72%
6 | CC1CCN(c2ccc(NC(=O)c3cccc(Cl)c3)cc2C(=O)O)CC1 | 76%
7 | COc1cc2ccccc2cc1C(=O)Nc1cc(-c2nc3ccccc3o2)ccc1C | 126%
8 | CCOC(=O)c1cccc(NC(=O)c2ccc3snnc3c2)c1 | 84%
9 | Cc1ccc(C)c(N2CCN(S(=O)(=O)c3ccc4[nH]c5c(c4c3)CCCCC5)CC2)c1 | 89%
10 | Cc1ccc(NC(=O)Cc2c(C(=O)O)c(C)cn2C)cc1Cl | 87%
11 | CCSc1nc2c(c(=O)[nH]c(=O)n2C)n1CC(O)COc1ccc(Cl)cc1 (stereo not given) | 161%
12 | COc1ccc(-c2cc(C(F)(F)F)nc(SCC(=O)NCc3ccc(OC)c(OC)c3)n2)cc1 | 97%
13 | COc1ccc(-c2cc3ccc(O)c(CN4CCCC4)c3oc2=O)cc1 | 124%
14 | COc1ccc(NC(=O)CSc2nc3ccccc3n2CC(=O)NCc2ccc(F)cc2)cc1 | -6% (active)
15 | CCN(CC)S(=O)(=O)c1ccc2c(c1)N(CC(=O)Nc1cccc(C)c1C)C(=O)C1CCCN21 (stereo not given) | -4% (active)
16 | O=S(=O)(Nc1ccc(-c2ccc(N3CCCC3)nn2)cc1)c1ccc(OC(F)(F)F)cc1 | -6% (active)
17 | COc1ccc2c(CNCc3cccs3)c(C(=O)O)n(Cc3ccccc3)c2c1 | 84%
18 | O=S(=O)(NCCSc1nnnn1-c1ccccc1)c1ccc(F)cc1 | 76%
19 | CCc1cccc(NC(=O)Cn2c(=O)ccc3cc(S(=O)(=O)N4CCC(C)CC4)ccc32)c1 | 129%
20 | COc1ccc(CCNC(=O)CCCn2c(SCC(N)=O)nc3cc4c(cc3c2=O)OCO4)cc1OC | 81%
21 | O=C(CC1COc2ccccc2O1)NCc1ccccc1 (stereo not given) | 105%
22 | COc1ccc(Br)cc1CNC(=O)c1nn(-c2ccc(C)cc2)c(=O)c2c1c1ccccc1n2C | 126%
23 | CCCC(=O)NCC(c1ccc2c(c1)OCO2)N1CCN(c2ccccc2)CC1 (stereo not given) | 92%
24 | CCc1nn(CC(=O)NCC(C)c2ccccc2)c(=O)c2cc3c(OC)cccc3n12 (stereo not given) | 89%
25 | COc1ccc(N(Cc2cccs2)C(=O)COc2cccc(C)c2C)cc1 | 12% (active)
